± gives the standard deviation of the averaged measurements.
System: AEK1 (Tb927.3.2440)
Test: percent reduction in TR-FRET probe signal relative to DMSO control; higher = stronger displacement of ATP-site probe (binding)
Conditions: 1 µM; incubation time 1 h

| SMILES | percent reduction in TR-FRET probe signal [%] |
| --- | --- |
| Cc1nc(NC(=O)N2CCC[C@H]2C(N)=O)sc1-c1ccnc(C(C)(C)C(F)(F)F)c1 | 0.68 ± 7.1 |
| CO[C@H]1C[C@@H]2CC[C@@H](C)[C@@](O)(O2)C(=O)C(=O)N2CCCC[C@H]2C(=O)O[C@H]([C@H](C)C[C@@H]2CC[C@H](n3cnnn3)[C@H](OC)C2)CC(=O)[C@H](C)/C=C(\C)[C@@H](O)[C@@H](OC)C(=O)[C@H](C)C[C@H](C)/C=C/C=C/C=C/1C [Zotarolimus(ABT-578)] | -16.6 ± 5 |
| Cc1cc(N2CCOCC2)cc2[nH]c(-c3c(NC[C@@H](O)c4cccc(Cl)c4)cc[nH]c3=O)nc12 | 21.7 ± 13 |
| CNC(=O)c1cccc(-c2ccc3c(N4CCOC[C@@H]4C)nc(N4CCOC[C@@H]4C)nc3n2)c1 [Vistusertib (AZD2014)] | 9.57 ± 9.3 |
| NC(=O)Nc1cc(-c2cccc(F)c2)sc1C(=O)N[C@H]1CCCNC1 | 48.5 ± 24 |
| O=C1NC(=O)C(c2cnc3ccccn23)=C1c1cn2c3c(cc(F)cc13)CN(C(=O)N1CCCCC1)CC2 | -14.7 ± 8.7 |
| O=C(NC1CCNCC1)c1n[nH]cc1NC(=O)c1c(Cl)cccc1Cl | -2.75 ± 9.5 |
| CC(C)n1nc(-c2cc3cc(O)ccc3[nH]2)c2c(N)ncnc21 | 5.23 ± 4.5 |
| Cn1c(Nc2ccc(C(F)(F)F)cc2)nc2cc(Oc3ccnc(-c4ncc(C(F)(F)F)[nH]4)c3)ccc21 | 34 ± 20 |
| Cc1cc(C(=O)NOCCO)c(Nc2ccc(I)cc2F)n(C)c1=O | 4.03 ± 2.7 |
| N#CCNC(=O)c1ccc(-c2ccnc(Nc3ccc(N4CCOCC4)cc3)n2)cc1 | 16.3 ± 16 |
| Cn1cc(-c2ccc3nnc(C(F)(F)c4ccc5ncccc5c4)n3n2)cn1 | -0.537 ± 18 |
| CN(C)CCCn1cc(C2=C(c3c[nH]c4ccccc34)C(=O)NC2=O)c2ccccc21 | 8.74 ± 7.2 |
| CC[C@@H]1C(=O)N(C)c2cnc(Nc3ccc(C(=O)N[C@H]4CC[C@H](N5CCN(CC6CC6)CC5)CC4)cc3OC)nc2N1C(C)C [Volasertib (BI 6727)] | 4.92 ± 1.3 |
| C[C@@]1(C(=O)Nc2ccc(F)nc2)CCCN1c1nc(Nc2cc(C3CC3)[nH]n2)c2cccn2n1 | 23.1 ± 8.1 |
| CCN1/C(=C/C(C)=O)Sc2ccc(OC)cc21 | 2.44 ± 5.9 |

| SMILES | percent reduction in TR-FRET probe signal [%] |
| --- | --- |
| CCN(CC)CCCC(C)Nc1nc(C)cc(Nc2ccc3nc(C)cc(N)c3c2)n1.Cl.Cl.Cl (configuration not stated) | -2.65 ± 9 |
| COc1cc(N2CCC(N)CC2)ccc1Nc1ncc(Cl)c(-c2c[nH]c3ccccc23)n1 | 7.47 ± 4.6 |
| NC[C@@](O)(c1ccc(Cl)cc1)c1ccc(-c2cn[nH]c2)cc1 | 11 ± 16 |
| COCC(=O)NC/C=C/c1ccc2ncnc(Nc3ccc(Oc4ccc(C)nc4)c(C)c3)c2c1 | 3.65 ± 5.5 |
| O=C1NC(=O)[C@@H](c2cn3c4c(cccc24)CCC3)[C@@H]1c1c[nH]c2ccccc12 [Tivantinib (ARQ 197)] | 5.86 ± 12 |
| COc1cc2nccc(Oc3ccc(NC(=O)Nc4ccc(F)cc4F)c(F)c3)c2cc1OC | 10.2 ± 11 |
| CC(C)(C)c1nc(-c2cccc(NS(=O)(=O)c3c(F)cccc3F)c2F)c(-c2ccnc(N)n2)s1 | 6.2 ± 7.3 |
| CCCCCCCCCCCCCCCCOP(=O)([O-])OCC[N+](C)(C)C [Miltefosine] | 4.96 ± 18 |
| CCN(CC)CCNC(=O)c1c(C)[nH]c(/C=C2\C(=O)Nc3ccc(F)cc32)c1C.O=C(O)C[C@H](O)C(=O)O [Sunitinib Malate] | 14.7 ± 14 |
| COc1c(C)c(C(=O)c2ccc(N)c(C(=O)[O][Na])c2)n2ccccc12 | 6.59 ± 7.5 |
| Cl.Cl.O=S(=O)(NCCNC/C=C/c1ccc(Br)cc1)c1cccc2cnccc12 | 9.74 ± 13 |
| N#CC[C@H](C1CCCC1)n1cc(-c2ncnc3[nH]ccc23)cn1 | 22.6 ± 7.6 |
| Cc1c(Cn2c(C)nc3c(C(=O)O)cc(N4CCOCC4)cc32)cccc1C(F)(F)F | 1.17 ± 7.4 |
| N#C/C(=C(/N)Sc1ccc(N)cc1)c1ccccc1C(F)(F)F | 2.78 ± 13 |
| C[C@H]1[C@H](C)CC[C@]2(C(=O)O)CC[C@]3(C)C(=CC[C@@H]4[C@@]5(C)C[C@@H](O)[C@H](O)[C@@](C)(CO)[C@@H]5CC[C@]43C)[C@H]12 [Asiatic Acid] | -8.28 ± 13 |
| CO[C@H]1C[C@@H]2CC[C@@H](C)[C@@](O)(O2)C(=O)C(=O)N2CCCC[C@H]2C(=O)O[C@H]([C@H](C)C[C@@H]2CC[C@@H](OC(=O)C(C)(CO)CO)[C@H](OC)C2)CC(=O)[C@H](C)/C=C(\C)[C@@H](O)[C@@H](OC)C(=O)[C@H](C)C[C@H](C)/C=C/C=C/C=C/1C | 2.13 ± 12 |

Source: the supplement of paper PMC10720658
